From PubChem BioAssay (NCATS)
Records with an inconclusive call do not appear. Calls of active or inactive are those of the source. Calls come from the whole dose curve; as a rule, active = well fitted curve in the direction sought with a large enough effect; inconclusive = small, poorly fitted or top-dose-only effect, or another doubt; inactive = no such curve, though single readings can be large; an effect the other way counts as inactive or inconclusive.

How the values were obtained:
[1] = Quantitative High-Throughput drug screen in 47 multiple myeloma cell lines against the NCATS MIPE library collection: INA6_PLB cell viability assay (AID 1918965; note: nearly all actives have a fitted effect of over 55% in size)
Outline: (§1)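 CellTiter-Glo luminescence (ATP) after 48 h compound exposure, 37C/5% CO2; 500 cells/well; MIPE 4.0 approved/investigational drugs pinned in; DMSO = 100%, media only = 0% viability.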

[2] = Quantitative High-Throughput drug screen in 47 multiple myeloma cell lines against the NCATS MIPE library collection: H1112_PLB cell viability assay (AID 1918967; note: nearly all actives have a fitted effect of over 30% in size)
Outline: (§2)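 CellTiter-Glo ATP luminescence gave viability after 48 h compound treatment at 37C of 500 multiple myeloma cells per well. Normalisation used DMSO-only wells as 100% and media-only wells as 0% viability; primary qHTS of approved and investigational drugs.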

[3] = Quantitative High-Throughput drug screen in 47 multiple myeloma cell lines against the NCATS MIPE library collection: Karpas25_ECACC cell viability assay (AID 1918968; note: nearly all actives have a fitted effect of over 35% in size)
Outline: as §2

[4] = Quantitative High-Throughput drug screen in 47 multiple myeloma cell lines against the NCATS MIPE library collection: KMS12PE_JCRB cell viability assay (AID 1918972); note: nearly all actives have a fitted effect of over 30% in size
Outline: as §1

[5] = Quantitative High-Throughput drug screen in 47 multiple myeloma cell lines against the NCATS MIPE library collection: KMS20_JCRB cell viability assay (AID 1918973); note: nearly all actives have a fitted effect of over 45% in size
Outline: as §2

[6] = Quantitative High-Throughput drug screen in 47 multiple myeloma cell lines against the NCATS MIPE library collection: KMS21BM_JCRB cell viability assay (AID 1918974); settings: ATP luminescence, 48 h; viability: at 45.8 µM (top of the series)
Outline: as §2

[7] = Quantitative High-Throughput drug screen in 47 multiple myeloma cell lines against the NCATS MIPE library collection: OCIMY1_PLB cell viability assay (AID 1918979); note: nearly all actives have a fitted effect of over 35% in size
Outline: (§3)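 500 cells/well; MIPE 4.0 drugs pin-transferred; 48 h, 37C, 5% CO2. CellTiter-Glo, 5 min RT, luminescence. Controls: DMSO 100%, media 0%.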

[8] = Quantitative High-Throughput drug screen in 47 multiple myeloma cell lines against the NCATS MIPE library collection: MM1S_ATCC cell viability assay (AID 1918980); note: nearly all actives have a fitted effect of over 45% in size
Outline: as §3

[9] = Quantitative High-Throughput drug screen in 47 multiple myeloma cell lines against the NCATS MIPE library collection: MM1R_ATCC cell viability assay (AID 1918981); note: nearly all actives have a fitted effect of over 35% in size
Outline: as §3

[10] = Quantitative High-Throughput drug screen in 47 multiple myeloma cell lines against the NCATS MIPE library collection: JIM1_ECACC cell viability assay (AID 1918964)
Outline: as §2

[11] = Quantitative High-Throughput drug screen in 47 multiple myeloma cell lines against the NCATS MIPE library collection: KMS27_JCRB cell viability assay (AID 1918970); settings: KMS27 myeloma cells, CellTiter-Glo ATP viability, 48 h; viability (% of DMSO): at 45.8 µM (top of the series); note: nearly all actives have a fitted effect of over 30% in size
Outline: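 Each line is seeded at 500 cells per well and treated with library compounds for 48 hours under 37 °C, 5% CO2. CellTiter-Glo is then added for 5 min at room temperature before median relative luminescence is recorded.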

[12] = Quantitative High-Throughput drug screen in 47 multiple myeloma cell lines against the NCATS MIPE library collection: KMS12BM_JCRB cell viability assay (AID 1918971); note: nearly all actives have a fitted effect of over 35% in size
Outline: (§4)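 Relative luminescence from CellTiter-Glo served as the viability signal, referenced to DMSO-treated (100%) and cell-free medium (0%) controls. Treatment lasted 48 hours at 37C with 500 cells per well.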

[13] = Quantitative High-Throughput drug screen in 47 multiple myeloma cell lines against the NCATS MIPE library collection: KMS26_JCRB cell viability assay (AID 1918975); note: nearly all actives have a fitted effect of over 45% in size
Outline: as §4

[14] = Quantitative High-Throughput drug screen in 47 multiple myeloma cell lines against the NCATS MIPE library collection: NCIH929_DSMZ cell viability assay (AID 1918978); note: nearly all actives have a fitted effect of over 35% in size
Outline: as §3

[15] = Quantitative High-Throughput drug screen in 47 multiple myeloma cell lines against the NCATS MIPE library collection: JIM3_ECACC cell viability assay (AID 1918963; note: nearly all actives have a fitted effect of over 35% in size)
Outline: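 Steps: seed 500 cells per well; pin-transfer MIPE 4.0 library; incubate 48 h at 37C, 5% CO2, humidified; add CellTiter-Glo, 5 min room temperature; read luminescence.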

[16] = Quantitative High-Throughput drug screen in 47 multiple myeloma cell lines against the NCATS MIPE library collection: MOLP8_DSMZ cell viability assay (AID 1918977); note: nearly all actives have a fitted effect of over 45% in size
Outline: as §3

[17] = Quantitative High-Throughput drug screen in 47 multiple myeloma cell lines against the NCATS MIPE library collection: JJN3_DSMZ cell viability assay (AID 1918966; note: nearly all actives have a fitted effect of over 50% in size)
Outline: as §2

[18] = Quantitative High-Throughput drug screen in 47 multiple myeloma cell lines against the NCATS MIPE library collection: MMM1_PLB cell viability assay (AID 1918976); note: nearly all actives have a fitted effect of over 35% in size
Outline: as §3

Measured: Potency
Potency is the fitted concentration of half-maximal effect.

CC(O)(C#Cc1ccc2c(c1)N(c1nc(N)ncc1Cl)CC2)c1nccs1 (stereo unspecified)
active: [1] 8.33 µM | [2] 1.18 µM | [3] 3.72 µM | [4] 13.2 µM | [5] 2.64 µM | [6] 0.332 µM | [7] 14.8 µM | [8] 11.8 µM | [9] 18.7 µM

COC(=O)[C@H](CCCN=C(N)N)NS(=O)(=O)c1ccc(C)cc1
inactive: [10] | [2] | [11] | [12] | [4] | [5] | [6] | [13] | [14] | [7] | [8]

CN(N=O)C(=O)N[C@H]1C(O)OC(CO)[C@@H](O)[C@H]1O (stereo partly specified)
inactive: [15] | [2] | [3] | [5] | [16] | [14]

C=CC(=O)Nc1cc(NC(=O)c2ccc(C)c(NC(=O)c3ccno3)c2)cc(C(F)(F)F)c1
active: [1] 16.6 µM | [17] 18.7 µM | [2] 18.7 µM | [3] 14.8 µM | [12] 23.5 µM | [4] 8.33 µM | [13] 18.7 µM | [18] 20.9 µM | [16] 18.7 µM | [14] 16.6 µM | [8] 16.6 µM | [9] 20.9 µM

COC(=O)C1C2CC3c4[nH]c5cc(OC)ccc5c4CCN3CC2CC(OC(=O)c2cc(OC)c(OC)c(OC)c2)C1OC (stereo unspecified)
inactive: [13]
active: [15] 26.4 µM | [2] 16.6 µM | [3] 23.5 µM | [4] 18.7 µM | [8] 14.8 µM | [9] 13.2 µM

OCCN1C[C@H](O)[C@@H](O)[C@H](O)[C@@H]1CO
inactive: [15] | [2] | [3] | [11] | [12] | [4] | [13] | [14] | [9]

CC1(C)O[C@@H]2C[C@H]3[C@@H]4CCC5=CC(=O)C=C[C@]5(C)[C@@H]4[C@@H](O)C[C@]3(C)[C@]2(C(=O)CO)O1
active: [3] 0.148 µM | [5] 6.62 µM | [14] 16.6 µM | [8] 0.296 µM
inactive: [15] | [2] | [12] | [4] | [13] | [7] | [9]

CC1(C)[C@H](O[C@H]2O[C@H](C(=O)O)[C@@H](O)[C@H](O)[C@H]2O[C@@H]2O[C@H](C(=O)O)[C@@H](O)[C@H](O)[C@H]2O)CC[C@@]2(C)[C@H]1CC[C@]1(C)[C@H]2C(=O)C=C2[C@H]3C[C@@](C)(C(=O)O)CC[C@]3(C)CC[C@]21C
inactive: [15] | [2] | [3] | [11] | [12] | [13] | [14] | [7]

CS(=O)(=O)N1CCc2c(-c3cnc(N)nc3)nc(N3CCOCC3)nc21
active: [1] 1.48 µM | [17] 0.59 µM | [3] 0.105 µM | [11] 0.0235 µM | [12] 0.935 µM | [13] 0.132 µM | [18] 0.148 µM | [14] 0.0209 µM | [8] 0.235 µM | [9] 0.209 µM

CS[C@H]1SC[C@@H]2C(=O)N(C)[C@H](C(C)C)C(=O)OC[C@H](NC(=O)c3cnc4ccccc4n3)C(=O)N[C@H](C)C(=O)N(C)[C@@H]1C(=O)N(C)[C@H](C(C)C)C(=O)OC[C@H](NC(=O)c1cnc3ccccc3n1)C(=O)N[C@H](C)C(=O)N2C
active: [1] 0.001 µM | [17] 0.0053 µM | [2] 0.0118 µM | [3] 0.001 µM | [11] 0.001 µM | [12] 0.003 µM | [4] 0.001 µM | [13] 0.0132 µM | [18] 0.0118 µM | [16] 0.0047 µM | [14] 0.001 µM | [7] 0.0209 µM | [8] 0.003 µM

CC(C)c1cc(C(C)C)c(CC(=O)NS(=O)(=O)Oc2c(C(C)C)cccc2C(C)C)c(C(C)C)c1
inactive: [2] | [14] | [8]
active: [15] 7.43 µM | [12] 16.6 µM | [4] 6.62 µM | [13] 26.4 µM | [18] 33.2 µM | [16] 20.9 µM | [7] 20.9 µM

Oc1ccc([C@@H]2Oc3ccc(O)cc3[C@@H]3CCC[C@@H]32)cc1
inactive: [11] | [4]
active: [2] 11.8 µM | [3] 14.8 µM | [12] 14.8 µM | [14] 18.7 µM

N#CNC(=NCCCCCCOc1ccc(Cl)cc1)Nc1ccncc1
active: [10] 0.0296 µM | [17] 0.0105 µM | [12] 0.0118 µM | [4] 0.0042 µM | [5] 8.33 µM | [13] 0.0074 µM | [18] 18.7 µM | [16] 0.0235 µM | [7] 0.0105 µM | [8] 0.0059 µM | [9] 0.0093 µM
inactive: [3]

CN1[C@H]2CC(OC(=O)[C@@H](CO)c3ccccc3)C[C@H]1[C@H]1O[C@H]12 (stereo partly specified)
inactive: [15] | [2] | [3] | [11] | [13] | [16] | [14] | [7] | [8]
active: [5] 0.007 µM

CC[C@]12C=CCN3CC[C@@]4(c5cc([C@@]6(C(=O)OC)C[C@H]7C[C@@H](C(C)(F)F)CN(Cc8c6[nH]c6ccccc86)C7)c(OC)cc5N(C)[C@H]4[C@@](O)(C(=O)OC)[C@H]1OC(C)=O)[C@@H]32
active: [1] 0.001 µM | [17] 1.48 µM | [2] 0.0372 µM | [3] 0.0235 µM | [12] 0.0074 µM | [4] 0.0074 µM | [13] 1.48 µM | [18] 4.69 µM | [16] 9.35 µM | [14] 0.469 µM | [7] 0.0469 µM | [8] 0.148 µM
